Test results from PubChem BioAssay (NCI).
Compounds without any hit were thinned out: in the full panel of roughly 83,000, 20% have a hit.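 In brief: 96-well plates, 48 h treatment, single concentration, percent growth endpoint.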 A number with no mark means an inactive call. Activity calls are given as the source filed them. How the source made its calls: active means growth percent below 10; inactive means the rest.

Columns and labels:
Experiment in all cases: NCI-60 one-dose screen, 48 h (100 = growth as untreated, 0 = no growth, -100 = all killed)
Conditions in all cases: 10 µM unless noted
NCI-H23 lung = tested on: NCI-H23 lung
NCI-H226 lung = tested on: NCI-H226 lung
NCI-H322M lung = tested on: NCI-H322M lung
HOP-62 NSCLC = tested on: HOP-62 NSCLC
NCI-H460 lung = tested on: NCI-H460 lung
NCI-H522 lung = tested on: NCI-H522 lung
A549/ATCC NSCLC = tested on: A549/ATCC NSCLC
786-0 renal = tested on: 786-0 renal
COLO 205 colon = tested on: COLO 205 colon
DU-145 prostate = tested on: DU-145 prostate
K-562 leukemia = tested on: K-562 leukemia
MALME-3M melanoma = tested on: MALME-3M melanoma
MDA-MB-231 breast = tested on: MDA-MB-231 breast
RXF 393 renal = tested on: RXF 393 renal
SF-268 CNS = tested on: SF-268 CNS
SF-295 CNS = tested on: SF-295 CNS
SF-539 CNS = tested on: SF-539 CNS
UACC-257 melanoma = tested on: UACC-257 melanoma
M14 melanoma = tested on: M14 melanoma
HOP-92 NSCLC = tested on: HOP-92 NSCLC

SMILES	growth (NCI-H23 lung)	growth (NCI-H226 lung)	growth (NCI-H322M lung)	growth (HOP-62 NSCLC)	growth (NCI-H460 lung)	growth (NCI-H522 lung)	growth (A549/ATCC NSCLC)	growth (786-0 renal)	growth (COLO 205 colon)	growth (DU-145 prostate)	growth (K-562 leukemia)	growth (MALME-3M melanoma)	growth (MDA-MB-231 breast)	growth (RXF 393 renal)	growth (SF-268 CNS)	growth (SF-295 CNS)	growth (SF-539 CNS)	growth (UACC-257 melanoma)	growth (M14 melanoma)	growth (HOP-92 NSCLC)
Cc1ccc(-c2cc(O)c(-c3ccc(C)cc3C)cc2O)c(C)c1	76.7%	62.9%	106%	74%	23.6%	59.2%	51.9%	60%	91.1%	80%	25.8%	115%	58.2%	67.5%	57.4%	65.7%	47.8%	79%	66.8%	–
CC1(C)CC[C@]2(C(N)=O)CC[C@]3(C)C(=CC[C@@H]4[C@@]5(C)C/C(=C/c6ccncc6)C(=O)C(C)(C)[C@@H]5CC[C@]43C)[C@@H]2C1	-34.4% [100 µM] (active)	-48.3% [100 µM] (active)	-100% [100 µM] (active)	–	-48.9% [100 µM] (active)	-67.4% [100 µM] (active)	-54.2% [100 µM] (active)	-41.2% [100 µM] (active)	-55.3% [100 µM] (active)	-36.4% [100 µM] (active)	3.83% [100 µM] (active)	-84.9% [100 µM] (active)	-75% [100 µM] (active)	-52.5% [100 µM] (active)	-37.2% [100 µM] (active)	-64.4% [100 µM] (active)	-68.1% [100 µM] (active)	-58.6% [100 µM] (active)	–	-64.7% [100 µM] (active)
CC(C)(C)c1cc(C(=O)Nc2ccccc2C(=O)NCCN)cc(C(C)(C)C)c1	79.9%	78.3%	21.9%	67.8%	-55.2% (active)	16.1%	7.64% (active)	-35.7% (active)	-76.6% (active)	15.8%	-11.2% (active)	47.7%	-69.4% (active)	-89.3% (active)	57.5%	-69.4% (active)	63.4%	63.2%	-73.9% (active)	–
CC(=O)Nc1ccc(C=Nc2ccc3ccccc3c2)cc1	105%	100%	111%	114%	111%	13.5%	106%	106%	115%	112%	105%	111%	109%	108%	105%	119%	107%	103%	–	–
CCCCCn1sc(=O)n(Cc2ccc(CNC(=O)OCc3ccc4cccc(O)c4n3)cc2)c1=O	25.1%	21.9%	41.8%	-0.186% (active)	6.42% (active)	-49.1% (active)	20.6%	-71% (active)	-45.2% (active)	-15% (active)	3.39% (active)	-77.7% (active)	-62.5% (active)	-76.8% (active)	27.6%	31.1%	-69.6% (active)	0.0301% (active)	-64.7% (active)	–
O=C(NCCCCCCCNC(=O)OCc1ccc2c(Cl)cc(Cl)c(O)c2n1)OCc1ccc2c(Cl)cc(Cl)c(O)c2n1	-52.3% (active)	-50.3% (active)	31%	-56.8% (active)	-31.3% (active)	-55.6% (active)	-68.7% (active)	-62.7% (active)	-75.9% (active)	-87.3% (active)	2.04% (active)	-87.4% (active)	-72% (active)	-90.1% (active)	-58.8% (active)	1.17% (active)	-96.6% (active)	-41.6% (active)	-76.4% (active)	–
CCOc1ccccc1/C=N\Nc1ccc(S(=O)(=O)c2ccc(N/N=C/c3ccccc3OCC)cc2)cc1	95.7%	79.5%	92.1%	93%	98.6%	95.2%	96.7%	103%	114%	109%	87.9%	98%	87.8%	112%	88.3%	92.9%	90.8%	100%	96.9%	–
CC1Cc2c(Cl)ncnc2N(C)c2ccc(Cl)cc21 (configuration not stated)	13.5%	-5.56% (active)	36.8%	13.6%	19.2%	-68.3% (active)	17.9%	8.16% (active)	-77.6% (active)	40.9%	14.7%	22.6%	-39.8% (active)	0.883% (active)	18.8%	20.2%	28.1%	4.86% (active)	11.1%	–
COc1ccc(C2CC(c3cc(OC)c(OC)c(OC)c3)=NN2C(C)=O)cc1OCC(=O)Nc1nc2ccc(C(F)(F)F)cc2s1 (configuration not stated)	67.3%	40.2%	79.6%	57.1%	67.6%	66.6%	50.5%	60.1%	85%	48.5%	83.8%	68.7%	44.8%	33.5%	71.3%	61.4%	-32.9% (active)	67.1%	68%	–
O=C(Nc1cc(-c2cccnc2)nc(NCCCN2CCOCC2)n1)c1cc(Br)cc(C(F)(F)F)c1	80.9%	73.8%	58.2%	69.4%	56%	60.2%	67.9%	51.8%	1.11% (active)	82.6%	8.84% (active)	-7.83% (active)	32.7%	52.8%	60.9%	-22.8% (active)	66.5%	-27.1% (active)	-72.1% (active)	–
Nc1cc(NN=C(c2ccc(O)cc2)c2ccc(O)cc2)c([N+](=O)[O-])cc1[N+](=O)[O-]	-58.3% (active)	61.8%	110%	-10.2% (active)	-60.1% (active)	-82% (active)	-49.6% (active)	-93.9% (active)	-52.8% (active)	91.3%	78.4%	105%	54.4%	-69.9% (active)	81.8%	75.8%	-55.3% (active)	-60.6% (active)	-52.9% (active)	–
C=C(C)[C@@H]1CC[C@]2(C)[C@H](CC[C@@H]3[C@@H]([C@@](C)(O)CCC=C(C)C)CC[C@]32C)[C@@]1(C)CCC(=O)O	-5.71% [100 µM] (active)	-41.5% [100 µM] (active)	-6.31% [100 µM] (active)	-61.4% [100 µM] (active)	-34.9% [100 µM] (active)	-13.6% [100 µM] (active)	14.9% [100 µM]	1.09% [100 µM] (active)	-69.5% [100 µM] (active)	7.93% [100 µM] (active)	11.6% [100 µM]	-39.6% [100 µM] (active)	-39.5% [100 µM] (active)	-69.2% [100 µM] (active)	-17.9% [100 µM] (active)	-59.9% [100 µM] (active)	-85.7% [100 µM] (active)	28.9% [100 µM]	2.42% [100 µM] (active)	–
CC1(C)S[C@@H]2[C@H](NC(=O)[C@H](C(=O)O)c3cccs3)C(=O)N2[C@H]1C(=O)O	102%	105%	108%	105%	113%	75.8%	102%	97.1%	111%	123%	105%	103%	126%	116%	110%	98.4%	100%	96.2%	102%	–
CN(C)CCOc1ccc(/C(=C(/CCCl)c2ccccc2)c2ccccc2)cc1	28.5%	59.1%	37.1%	-18.8% (active)	-73.3% (active)	10.8%	26.4%	-28.5% (active)	-93.6% (active)	49.6%	1.34% (active)	-57.8% (active)	-11% (active)	-41.7% (active)	33%	4.51% (active)	1.72% (active)	-52.4% (active)	-52.2% (active)	–
O=C(Nc1ccc(Oc2ccc(F)cc2)c(Cl)c1)c1cccnn1	62.3%	55%	87.6%	84.2%	76.8%	61.8%	65.5%	105%	112%	76.7%	55.5%	105%	88.1%	82.6%	80.4%	73.4%	85.5%	64.3%	114%	–
O=C(O)c1cn(C2CC2)c2cc(N3CCN(Cc4c(O)ccc5ccccc45)CC3)c(F)cc2c1=O	21.9%	6.89% (active)	22%	-41.1% (active)	5.64% (active)	19.7%	-21.9% (active)	29.5%	27.1%	3.75% (active)	58.4%	10.9%	43.6%	-29.2% (active)	47.1%	39.3%	-17.7% (active)	35.1%	47.6%	–
